# Screens (PubChem)
# Compounds with a hit are over-represented: about 2% of the library has one in this group of screens.
# Yeast superoxide: caloric restriction mimetics inhibiting age-related superoxide in yeast; S. cerevisiae aged cells, superoxide DHE fluorescence; stronger effect = lower value; superoxide response (% of plate mean), % at 10 µM; 330,000 tested, 0.18% active; AID 2690;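 active means superoxide response under a set limit, about three screen SD below normal, cut at about 65% in these data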;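 further: yeast aged for seven days with compound at 30 °C before DHE staining; 100% = average MFI of all compound-treated wells on the plate with controls excluded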
# SKKanGAS inh: inhibitors of SKKanGAS S. pyogenes growth in kanamycin (SK-promoter or general growth effect); BacTiter-Glo, 6 h; inhibition, % at 7.5 µM; 300,000 tested, 1.3% active;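 active means mean replicate score, as percent of positive control median, at least 50; inconclusive means mean below 50 but one replicate at or above 50; inactive means mean and every replicate below 50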;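 further: strain carries kanamycin resistance gene driven by streptokinase promoter and grows in 40 µg/ml kanamycin; loss of luminescence reflects streptokinase promoter inhibition or plain growth inhibition; 0% = median of DMSO wells and 100% = positive control at its reference dose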
# PolyA inhibitor: inhibitors of polyadenylation in S. cerevisiae; S. cerevisiae SKY197-pL101 polyadenylation reporter, beta-gal luminescence; efflux-impaired pdr1/pdr3 knockout yeast; score 100 = 6 SD above DMSO; activity score, % at 12 µM; 300,000 tested, 0.02% active;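 active means lowest replicate activity score at least 50, where 100 means six control SD above control mean; inconclusive means lowest score under 50 but half or more replicates reach 50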;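 further: yeast exposed to compound for 9 h at 30 °C; higher score means more reporter readthrough which indicates perturbed polyadenylation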
# Calb FLC: C. albicans growth modulation with fluconazole; C. albicans CaCi-2 (fluconazole-resistant clinical isolate) + fluconazole, Alamar Blue growth, 48 h; growth inhibition, % (no concentration beside the values); 300,000 tested, 0.57% active; AID 1979;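 active means growth inhibition above about 58% in most replicates, limit read from the data, passing the limit was not always enough; inconclusive means exactly half the replicates above a set limit; inactive means most replicates below a set limit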;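 further: all wells also contain fluconazole at 8 µg/ml as a sub-toxic cotreatment; 0% = median of DMSO wells and 100% = median of geldanamycin control wells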
# Platelet DG rel: modulates dense granule release in human platelets | human platelet-rich plasma, SFLLRN dense granule ATP release, luminescence | inhibition, %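 (compounds screened at 7.5 µM in platelet-rich plasma)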 | 300,000 tested, 0.22% active | AID 1663;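 active means mean replicate score, as percent of positive control, at or above 50; inconclusive means mean below 50 but at least one replicate at or above 50; inactive means mean and every replicate below 50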
# * = called active by the depositor; ? = inconclusive; . = not tested or not shown.
SMILES,Yeast superoxide,SKKanGAS inh,PolyA inhibitor,Calb FLC,Platelet DG rel
O=C(Oc1ccc2ccccc2c1Br)N1CCCCCC1,107.8,28.1,18.8,3.5,4.4
CC(C)COc1ccc(C(=O)Nc2ccc(NC(=O)c3ccco3)c(Cl)c2)cc1,112.0,4.2,1.8,-0.9,49.7*
O=C(CCc1ccccc1)NNC(=S)NCCc1ccccc1,95.9,1.0,-1.6,2.8,12.4
O=C(CN1C(=O)C2CCCCC2C1=O)OCC(=O)c1ccc(Cl)s1 (stereo unspecified),104.1,0.6,9.1,3.6,-2.1
CCn1c(=O)c(C(=O)NNC(=O)c2ccccc2F)c(O)c2ccccc21,111.4,89.7*,9.0,19.6,-5.8
O=C(N/N=C/c1cc(Br)cc(Br)c1O)c1ccncc1,89.1,68.7*,-39.3,?,-3.7
O=C(NC(NC(=S)Nc1cccc(C(=O)O)c1)C(Cl)(Cl)Cl)OCc1ccccc1 (stereo unspecified),119.2,6.6,4.6,2.4,0.4
COc1cccc(/C=N/Nc2ccc(S(=O)(=O)O)cc2)c1O,132.5,4.9,1.4,-5.9,55.5*
CC(=O)O[C@H]1C[C@@]2(C)[C@@H](C[C@@H](O)[C@H]3[C@@]4(C)CC[C@@H](O)[C@@H](C)C4CC[C@@]32C)/C1=C(\CCC=C(C)C)C(=O)O (stereo partly specified),93.3,73.4*,10.0,.,0.0
c1ccc(Nc2nc(-c3ccccn3)cs2)cc1,91.7,99.7*,23.0,?,7.1
C[C@H]1CN([C@@H](C)CO)C(=O)Cc2cc(NS(=O)(=O)c3cccs3)ccc2O[C@H]1CN(C)S(=O)(=O)c1cn(C)cn1,122.7,.,.,.,.
COCCNC(=O)NC12CC3CC(CC(C3)C1)C2,108.5,-1.4,5.5,94.5*,3.8
Oc1cccc(C(Nc2nccs2)c2ccc3cccnc3c2O)c1 (stereo unspecified),89.2,27.4,-2.0,102.8*,3.1
O=C(NNc1ccc(Cl)cc1)c1sccc1Cl,89.4,2.5,-31.9,104.9*,-4.6
Cc1ccc(C(=O)NC(=S)NCc2ccccc2)cc1,93.9,-1.2,-8.2,-13.2,-1.4
O=C(CC1C(=O)NCCN1C(=O)c1ccc([N+](=O)[O-])cc1)Nc1ccc(F)cc1 (stereo unspecified),95.2,-0.2,21.6,-4.2,0.8
COc1ccc(CN2CCC(C(=O)Nc3ccc(Oc4cccnc4)cc3)CC2)c(C)c1C,98.4,22.5,-18.9,33.7,-3.7
CCCCCCCCCCCCCCCC[N+](C)(C)CC,73.5,100.9*,-1.7,76.6*,0.4
COc1ccc(C2SCC(=O)N2c2c(C)n(C)n(-c3ccccc3)c2=O)cc1OC (stereo unspecified),104.8,-11.4,66.7*,?,8.5
O=C(Nc1cccnc1)c1ccc(F)c(S(=O)(=O)N2CCOCC2)c1,91.8,-3.8,-8.0,-2.5,-5.8
Cc1nn(C)cc1C(C(=O)NC1CCCCC1)N(Cc1ccccc1Cl)C(=O)c1cnccn1 (stereo unspecified),87.5,-0.4,9.5,78.3*,7.6
COc1ccc(/C=N/NC(=O)c2cc(O)c(O)c(O)c2)cc1Cn1cc([N+](=O)[O-])cn1,.,-2.4,14.1,96.7*,-1.6
Cc1ccc(-c2nnc(NC(=O)c3ccc([N+](=O)[O-])o3)o2)c(C)c1,100.6,69.5*,-5.4,84.8*,-11.3
Cc1noc(C)c1NC(=O)Nc1ccc2c(c1)C(=O)N([C@H](C)CO)C[C@H](C)[C@@H](CN(C)C(=O)NC1CCCCC1)O2,86.2,.,.,.,.
Cc1cccc(NC(=O)c2cc3n(n2)C(C(F)(F)F)CC(c2ccc4c(c2)OCO4)N3)c1 (stereo unspecified),92.7,49.9*,-2.4,-35.0,5.4
SMILES,Yeast superoxide,SKKanGAS inh,PolyA inhibitor,Calb FLC,Platelet DG rel
O=C(CSc1nc2c(c(=O)[nH]1)CCC2)Nc1cccc(F)c1,102.6,4.7,-2.2,-10.7,-4.2
COc1ccc([N+](=O)[O-])cc1NC(=O)C(C)OC(=O)CC1CCCC1 (stereo unspecified),94.4,.,.,.,.
NCC(c1ccc(Cl)cc1Cl)c1c[nH]c2ccccc12 (stereo unspecified),95.1,0.0,-16.3,80.2*,-2.8
COc1cc(OC)cc(C(=O)Nc2ccc(Nc3ccccc3)cc2)c1,87.0,22.1,-6.9,-5.0,-2.6
Cc1ccc(S(=O)(=O)NCC(=O)OCC(=O)Nc2ccc3c(c2)OCCO3)cc1,118.6,.,.,.,.
CCCCCCCCCCOC(=O)C[N+](C)(C)C/C=C(/C)Cl,129.6,23.9,6.2,-37.3,2.6
O=C1C=C(c2ccccc2C(F)(F)F)C[C@@H](c2ccc3c(c2)OCO3)C1,94.9,.,.,.,.
CC1(C)Cc2c(sc(NC(=O)C(=O)N3CCCC3)c2C#N)CO1,80.2,-0.4,-2.9,-0.1,2.2
CCCCN(C)S(=O)(=O)c1ccc(C(=O)Nc2nnc(-c3cccs3)o2)cc1,118.2,101.5*,25.9,84.2*,4.7
CSc1n[nH]c2nc3c(c(=O)n12)C1(CCCC1)Cc1ccccc1-3,98.0,8.7,-31.9,7.7,-8.4
